Screening results (PubChem BioAssay)
Hits are enriched below; roughly 2.4% of the tested compounds scored in any of these assays.
CRFR2-BP antag: CRF-BP/CRF-R2 complex antagonism. HEK293 CRF-R2/CRF-BP, CRF-induced calcium fluorescence. inhibition, % at 11.8 µM. hit rate 0.59% among 350,000. AID 588475;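 active = inhibition of the ligand-induced calcium signal above about 50% at the single tested concentration, limit read from the data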
NOD2 RIPK2 PPI: inhibitors of human NOD2-RIPK2 interaction; O43353; CHO BLA complementation NOD2-RIPK2, CCF4 ratio; inhibition, % at 4.98 µM; hit rate 0.38% among 360,000; AID 624267; in the data active = inhibition above about 21%;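 note: 0% = vehicle only and 100% = reference blocker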
TLR9-MyD88 block: blocks human TLR9 binding to MyD88; Q9NR96+Q99836; CHO BLA complementation TLR9-MyD88, CCF4 FRET ratio; inhibition, % at 4.98 µM; hit rate 0.21% among 340,000;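 active = inhibition above the mean over all tested compounds plus 3 SD, cut at about 21% in these data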;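 note: 0% = DMSO only wells and 100% = clavulanate BLA inhibitor control wells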
TLR4-MyD88 BLA: inhibitors of human TLR4-MyD88 binding; O00206+Q99836; HeLa CL3-4 TLR4/MyD88 BLA complementation, FRET ratio; inhibition, % at 8.4 µM; hit rate 0.18% among 200,000; AID 861; in the data active = inhibition above about 25%;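 note: 0% = vehicle and 100% = reference inhibitor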
ABHD5-PLIN5 inh: blocks binding of human ABHD5 to perilipin-5; Q00G26+Q8WTS1; Split G. princeps luciferase complementation, luminescence, 4 h; inhibition, % at 4 µM; hit rate 0.78% among 360,000; AID 602281;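 active = inhibition above the mean inhibition across every tested compound plus 3 SD, cut at about 22% in these data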;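 note: 0% = DMSO only wells and the 100% control is not disclosed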
HTR2A ag: mouse HTR2A agonism via beta-arrestin recruitment; P35363; CHO-K1 mHTR2A beta-arrestin complementation, luminescence; percent of 30 µM serotonin response; activation, % at 7.6 µM; hit rate 0.66% among 360,000;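 active = activation above a run cutoff, the mean activation of all tested compounds plus 3 SD, cut at about 14% in these data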;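 note: 0% = plate median of compound wells and 100% = 30 µM serotonin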
Target sequence (P35363 whole entry, looked up): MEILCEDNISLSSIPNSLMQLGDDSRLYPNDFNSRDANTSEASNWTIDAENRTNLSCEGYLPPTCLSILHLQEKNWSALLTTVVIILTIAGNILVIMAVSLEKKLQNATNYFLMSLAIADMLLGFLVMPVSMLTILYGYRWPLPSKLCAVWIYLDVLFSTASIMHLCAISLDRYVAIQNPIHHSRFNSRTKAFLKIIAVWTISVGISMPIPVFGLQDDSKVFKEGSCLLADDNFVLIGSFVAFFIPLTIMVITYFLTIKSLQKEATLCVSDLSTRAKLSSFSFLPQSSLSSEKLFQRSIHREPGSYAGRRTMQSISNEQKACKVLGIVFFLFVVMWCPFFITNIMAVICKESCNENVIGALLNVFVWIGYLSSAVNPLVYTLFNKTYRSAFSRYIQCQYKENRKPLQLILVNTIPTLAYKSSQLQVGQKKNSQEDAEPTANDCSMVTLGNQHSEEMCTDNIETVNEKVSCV
* hit, by the source's call; nt = not tested or not shown; ! = not confirmed by another sample.

SMILES	CRFR2-BP antag	NOD2 RIPK2 PPI	TLR9-MyD88 block	TLR4-MyD88 BLA	ABHD5-PLIN5 inh	HTR2A ag
CCCCC1(CCCC)C(=O)NC(=Nc2cccc(C)c2)NC1=O	55*	-3	1	14	0	0
C[C@@H]1C(=O)O[C@H]2[C@H](O)[C@]34[C@@H]5OC(=O)[C@]3(OC3OC(=O)[C@H](O)C34[C@H](C(C)(C)C)[C@@H]5O)[C@@]12O (stereo partly drawn)	-11	-10	5	nt	0	-1
CN(c1ccccc1)P(=O)(N1CC1)N1CC1	54*	-2	-1	nt	3	2
Nc1c(C(=O)NCc2ccco2)c2nc3ccccc3nc2n1Cc1ccc(F)cc1	4	-10	-3	-39	6	2
CC12CCC(=O)C=C1CCC1C2CCC2(C)C1CCC2(O)CC#N (stereo not drawn)	13	8	-5	nt	-3	0
O=S(=O)(c1ccccc1)C1CN1c1c(F)c(F)c(F)c(F)c1F (stereo not drawn)	nt	-7	nt	nt	4	-1
CC12CCC3C(CCC4CC(=O)OCC43C)C1CCC2O (stereo not drawn)	-4	5	-9	nt	8	6
O=C1NC(=O)N(CCNc2ncc(C(F)(F)F)cc2Cl)C(=O)C1/C=N/OCc1c(F)cccc1Cl (stereo not drawn)	62*	6	-6	-2	1	10
Cn1cccc1CNCCc1ccccc1	nt	nt	nt	11	nt	nt
O=[N+]([O-])c1cccc(O)c1	4	-6	3	nt	2	1
O=C1NCN(c2ccccc2)C12CCN(C(CCc1ccccc1)c1nnnn1C1CCCC1)CC2 (stereo not drawn)	nt	-7	nt	nt	-7	6
CNC1(c2ccc(F)cc2)CCCCC1	88*	-19	-10	nt	-3	0
COc1ccc(CN(CCc2c[nH]c3ccccc23)Cc2ccc(OC)cc2)cc1	63*	0	-1	nt	-1	-4
COc1ccc(Cn2c(N)c(C(=O)NCc3ccco3)c3nc4ccccc4nc32)cc1	17	-6	-15	-24	22*	-6
CCC1C2CC3C4N(C)c5ccccc5C45CC(C2C5O)N3C1O (stereo not drawn)	nt	-3	nt	nt	-3	0
CCOC(=O)[C@]12Cc3ccccc3[C@H]1N(CCC(=O)OC)C(=O)c1ccccc12	nt	-14	nt	nt	12	-2
CCC1(CCO)C(=O)NC(=S)NC1=O	-23	-12	-12	nt	-6	4
Cc1cccc(N=C2c3cc([N+](=O)[O-])ccc3-c3c2cc([N+](=O)[O-])cc3[N+](=O)[O-])c1	-15	9	-1	nt	22*	3
CC(=O)Nc1cc(C(=O)N2CCC3(CC2)OCCO3)ccc1S(=O)(=O)c1ccc(C)cc1	98*	-13	-1	-9	0	-1
CC12CCC3c4ccc(OC(=O)N(CCCl)CCCl)cc4CCC3C1CCC2O (stereo not drawn)	-21	-15	-7	nt	1	-6
COCCCNC(=O)Cn1cc(/C=C2\C(=O)NC(=O)N(c3ccccc3F)C2=O)c2ccccc21	-33	-3	3	nt	27*	-1
OC(COCc1ccc(Cl)cc1)CN1CC=C(c2ccccc2)CC1 (stereo not drawn)	-23	-4	-8	-9	1	19*!
O=c1c2ccccc2nc(N2CCCC2)n1-c1ccc(Cl)cc1	64*	16	-4	-18	-2	5
CCCC(C)CC1(CCO)C(=O)NC(=S)NC1=O (stereo not drawn)	1	-10	-2	nt	1	6
COC(=O)C(Cc1ccc(N(CCCl)CCCl)cc1)N=Cc1ccccc1O (stereo not drawn)	67*	-6	-14	nt	3	2
SMILES	CRFR2-BP antag	NOD2 RIPK2 PPI	TLR9-MyD88 block	TLR4-MyD88 BLA	ABHD5-PLIN5 inh	HTR2A ag
Cc1cccc(N2C(=O)NC(=O)/C(=C/c3ccc(N4CCOCC4)cc3)C2=O)c1	-15	-4	6	-4	22*	-1
COC(=O)C1=Nc2ccccc2/C1=C\c1c(O)n(-c2ccc(OC)cc2)c(=O)[nH]c1=O	-36	-2	5	-22	38*	-1
CC(C)n1c(O)c(C2c3cc(Cl)ccc3Oc3[nH]c(=O)n(C(C)C)c(=O)c32)c(=O)[nH]c1=O (stereo not drawn)	-1	2	11	nt	37*	-2
C=C(C=O)CC1CC(O)[C@]2(C)OC3CC4OC5C[C@]6(C)O[C@]7(C)CCC8OC9C[C@]%10(C)OC%11C(C)=CC(=O)OC%11CC%10OC9C[C@@H](C)C8OC7CC6O[C@]5(C)CC5OC5C4OC3CC2O1 (stereo partly drawn)	-10	1	-9	12	22*	7
C=CCN1CC[C@]23c4c5ccc(O)c4O[C@H]2C(=O)CC[C@@]3(O)[C@H]1C5	-31	-14	8	4	12	5
CCN1/C(=C\C=C\C2=[N+](CC)c3ccccc3C2(C)C)C(C)(C)c2ccccc21	-276	9	-24	0	46*	-8
CC12CCC(=O)C=C1CC(N1CC1)C1C2CCC2(C)C(O)CCC12 (stereo not drawn)	18	7	-1	nt	-3	-6
CC1NC(=O)NC(=O)C1Br (stereo not drawn)	-4	1	-7	nt	0	-3
O=S(=O)(c1ccc(Cl)cc1)N1Cc2cc(Br)ccc2-n2nncc2C1	nt	-6	nt	nt	6	-3
Cc1cc(C(=O)Nc2ccc3c(c2)OCCO3)nn1C(C)(C)C	82*	-2	-2	nt	17	-3
Cc1cccc(N2C(=O)NC(=O)/C(=C\c3ccc(N4CCOCC4)cc3)C2=O)c1	72*	-1	9	nt	3	-3
CNc1cc(N2CCNCC2)ccc1[N+](=O)[O-]	9	-3	-1	13	5	14
O=[N+]([O-])/C=C/c1c(Cl)cccc1Cl	-25	4	-2	nt	22*	1
O=C(CCl)Nc1nccs1	62*	-3	2	nt	3	4
Cc1ccc(CC(=O)N2CCN(Cc3ccccc3)CC2)cc1	1	-1	7	-6	1	4
Cc1cc(Cl)ccc1OC(C)C(=O)O (stereo not drawn)	8	-12	3	14	4	15*
CCOC(=O)c1cccc(C2=C(CNC(=O)c3ccc([N+](=O)[O-])cc3)[C@H]3CC[C@@H](C2)N3Cc2ccccc2)c1	-8	2	11	nt	-1	-7
C/C1=C\[C@@H](C)C/C=C/[C@H]2[C@@H]3O[C@]3(C)[C@@H](C)[C@H]3[C@H](Cc4c[nH]c5ccccc45)NC(=O)[C@]32C(=O)/C=C/C(=O)[C@@H]1O	-30	5	1	-15	70*	22*
CC(C)(C)c1cc([N+](=O)[O-])cc(C(C)(C)C)c1O	63*	nt	nt	11	nt	nt
CC(NC(=O)N1CC1(C)C)c1ccccc1 (stereo not drawn)	-26	-10	-20	nt	1	0
